According to PubChem BioAssay (NCI):
The panel holds about 83,000 compounds, 20% with a hit somewhere; the sample as a whole holds those more often.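 Step 1: grow cells in 96-well plates. Step 2: add test compound at a single concentration. Step 3: incubate 48 h. Step 4: record percent growth.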

How the values were obtained:
Assay in all cases: NCI-60 one-dose screen, 48 h (100 = growth as untreated, 0 = no growth, -100 = all killed); active = growth percent below 10; inactive = the rest
HCT-15 colon = conditions: 10 µM
HT29 colon = conditions: 10 µM
SNB-75 CNS = conditions: 10 µM
SNB-19 CNS = conditions: 10 µM
U251 CNS = conditions: 10 µM
PC-3 prostate = conditions: 10 µM
SK-MEL-5 melanoma = conditions: 10 µM
UACC-62 melanoma = conditions: 10 µM unless noted
LOX IMVI melanoma = conditions: 10 µM
SK-MEL-28 melanoma = conditions: 10 µM

Measured: growth

COc1ccccc1N=Nc1c(O)ccc2cc(S(=O)(=O)O)ccc12
inactive: HCT-15 colon 107% | HT29 colon 96.7% | SNB-75 CNS 69.6% | SNB-19 CNS 100% | U251 CNS 99.5% | PC-3 prostate 92.6% | SK-MEL-5 melanoma 103% | UACC-62 melanoma 100% | LOX IMVI melanoma 100% | SK-MEL-28 melanoma 111%

CCO/C=C1\SC(=S)N(c2cccc(C)c2)C1=O
inactive: HCT-15 colon 101% | HT29 colon 102% | SNB-75 CNS 80.6% | SNB-19 CNS 111% | U251 CNS 98.6% | PC-3 prostate 92.5% | SK-MEL-5 melanoma 102% | UACC-62 melanoma 105% | LOX IMVI melanoma 104% | SK-MEL-28 melanoma 104%

CCCCN(CCCC)CCCO
inactive: HCT-15 colon 100% | HT29 colon 126% | SNB-75 CNS 86.7% | SNB-19 CNS 112% | U251 CNS 116% | PC-3 prostate 180% | SK-MEL-5 melanoma 104% | UACC-62 melanoma 106% | LOX IMVI melanoma 101% | SK-MEL-28 melanoma 110%

O=[N+]([O-])c1ccc(CO)cc1
inactive: HCT-15 colon 98% | HT29 colon 108% | SNB-75 CNS 108% | SNB-19 CNS 105% | U251 CNS 105% | PC-3 prostate 97.2% | SK-MEL-5 melanoma 101% | UACC-62 melanoma 99.1% | LOX IMVI melanoma 99.2% | SK-MEL-28 melanoma 112%

O=C(O)c1ccnc(Br)c1
inactive: HCT-15 colon 106% | HT29 colon 110% | SNB-75 CNS 89.5% | SNB-19 CNS 103% | U251 CNS 100% | PC-3 prostate 86.1% | SK-MEL-5 melanoma 93.5% | UACC-62 melanoma 106% | LOX IMVI melanoma 107% | SK-MEL-28 melanoma 111%

Cc1ncc(C#N)c(N)n1
inactive: HCT-15 colon 100% | HT29 colon 112% | SNB-75 CNS 77.8% | SNB-19 CNS 102% | U251 CNS 100% | PC-3 prostate 90% | SK-MEL-5 melanoma 89.9% | UACC-62 melanoma 99.7% | LOX IMVI melanoma 100% | SK-MEL-28 melanoma 102%

C1CNC(C2=NCCN2)=N1
inactive: HCT-15 colon 108% | HT29 colon 102% | SNB-75 CNS 100% | SNB-19 CNS 112% | U251 CNS 102% | PC-3 prostate 98.8% | SK-MEL-5 melanoma 101% | UACC-62 melanoma 104% | LOX IMVI melanoma 98% | SK-MEL-28 melanoma 109%

CC(O)COc1ccc(-c2ccccc2)cc1 (stereo not given)
inactive: HCT-15 colon 96.3% | HT29 colon 116% | SNB-75 CNS 102% | SNB-19 CNS 98.4% | U251 CNS 99.7% | PC-3 prostate 101% | SK-MEL-5 melanoma 99.1% | UACC-62 melanoma 92.4% | LOX IMVI melanoma 101% | SK-MEL-28 melanoma 103%

CC(C)(O)C#CC#CC(C)(C)O
inactive: HCT-15 colon 97.7% | HT29 colon 97.8% | SNB-75 CNS 94% | SNB-19 CNS 112% | U251 CNS 98% | PC-3 prostate 99.3% | SK-MEL-5 melanoma 99% | UACC-62 melanoma 111% | LOX IMVI melanoma 97% | SK-MEL-28 melanoma 99.4%

O=S(=O)(O)c1ccc(Cl)c(Cl)c1
inactive: HCT-15 colon 107% | HT29 colon 109% | SNB-75 CNS 91.6% | SNB-19 CNS 101% | U251 CNS 105% | PC-3 prostate 94.1% | SK-MEL-5 melanoma 107% | UACC-62 melanoma 99% | LOX IMVI melanoma 91.8% | SK-MEL-28 melanoma 112%

Oc1ccccc1O
inactive: HCT-15 colon 95.6% | HT29 colon 92.1% | SNB-75 CNS 89.4% | SNB-19 CNS 80.2% | U251 CNS 82.7% | PC-3 prostate 87.4% | SK-MEL-5 melanoma 89.3% | UACC-62 melanoma 86.8% | LOX IMVI melanoma 85.3% | SK-MEL-28 melanoma 101%

c1cc[n+](C2c3ccccc3C([n+]3ccccc3)c3ccccc32)cc1 (stereo not given)
inactive: HCT-15 colon 103% | HT29 colon 73.4% | SNB-75 CNS 17.9% | SNB-19 CNS 26.7% | U251 CNS 21.5% | PC-3 prostate 58.4% | SK-MEL-5 melanoma 27.6% | UACC-62 melanoma 67.3% | LOX IMVI melanoma 76.1% | SK-MEL-28 melanoma 61.6%

CC(=O)Oc1ccc(Br)cc1C(=O)O
inactive: HCT-15 colon 102% | HT29 colon 107% | SNB-75 CNS 101% | SNB-19 CNS 95% | U251 CNS 105% | PC-3 prostate 92.2% | SK-MEL-5 melanoma 104% | UACC-62 melanoma 98.6% | LOX IMVI melanoma 94.6% | SK-MEL-28 melanoma 124%

OC(c1ccccn1)C(O)c1ccccn1 (stereo not given)
inactive: HCT-15 colon 97.6% | HT29 colon 106% | SNB-75 CNS 89.9% | SNB-19 CNS 99.3% | U251 CNS 109% | PC-3 prostate 102% | SK-MEL-5 melanoma 106% | UACC-62 melanoma 95.6% | LOX IMVI melanoma 96% | SK-MEL-28 melanoma 113%

CC(C)C1CCCCC1O (stereo not given)
inactive: HCT-15 colon 96% | HT29 colon 106% | SNB-75 CNS 108% | SNB-19 CNS 104% | U251 CNS 100% | PC-3 prostate 98.3% | SK-MEL-5 melanoma 103% | UACC-62 melanoma 102% | LOX IMVI melanoma 96.3% | SK-MEL-28 melanoma 116%
